# From ChEMBL document CHEMBL3988442, “University of Dundee, Small-Polar-MMV Screening Library” (2021)
# Out of some 48,000 compounds screened, about 13,000 (27%) showed an effect of 50% or more. Some of the results follow.
# System: Wolbachia pipientis
# Assay: Anti-Wolbachia Cell-Based Screen
# Format: functional
# Set-up: scale not given: in the data most compounds retested in dose-response had high values
# Settings: 5 µM
row,Compound,Percent Effect
1,CCC(=O)N1CCC2(CC1)CN(C(C)=O)c1ccc(C)cc12,1.312%
2,Cc1ncsc1C(=O)N1CCC(c2ncncc2-c2ccnc(N)c2)C1 (stereo not drawn),113.1%
3,CCN1CC2(CCC1=O)CCN(c1ccc(C(C)=O)cn1)CC2,0.06704%
4,Cn1c(C(F)(F)F)nn(CCNC(=O)Nc2ccccc2Cl)c1=O,-9.892%
5,FC(F)(F)CCN(Cc1ccon1)C1CCC1,0.2197%
6,COc1ncccc1CN1Cc2nccn2CC(Cn2cccn2)C1 (stereo not drawn),99.64%
7,COc1ccc(S(=O)(=O)NCCC(O)c2cc(C)oc2C)c(C)c1 (stereo not drawn),2.617%
8,COCCN1C[C@H]2CN(C(=O)C3CC3)CCN2C1=O,0.212%
9,Cc1cnn(CC2CCCN2C(=O)c2cccc(-n3cnnn3)c2)c1 (stereo not drawn),-8.957%
10,CN1Cc2ccccc2CC2(CCN(c3ncc(F)cn3)CC2)C1=O,-14.24%
11,O=C(O)C(F)(F)F.O=C(c1cscn1)N1CCc2ncnc(-c3cccnc3)c2CC1,99.58%
12,CCS(=O)(=O)CCSc1ccc(Cl)cc1,82.02%
13,Cc1[nH]c2ccc(Cl)cc2c1CCNc1ncnc2c1CCNC2,12.31%
14,Cc1ccc(C(=O)N2CCN3C[C@H](Oc4cccc(F)c4)C[C@H]3C2)cn1.O=C(O)C(F)(F)F.O=C(O)C(F)(F)F,3.581%
15,CS(=O)(=O)N1CCOC2(CCCN(c3cnccn3)C2)C1.O=C(O)C(F)(F)F (stereo not drawn),-3.383%
16,Cc1ccc(CNC(C)c2ccc3[nH]c(=O)[nH]c3c2)s1 (stereo not drawn),0.5584%
17,COC(=O)CC(NC(=O)c1cccc(N2CCCC2=O)c1)c1cccs1 (stereo not drawn),6.294%
18,c1coc(-c2[nH]c3ncccc3c2CN2CCCOCC2)c1,122.9%
19,C[S+]([O-])c1nncn1CC(=O)c1cccc(C(F)(F)F)c1 (stereo not drawn),-15.18%
20,Cc1noc([C@@]23CCO[C@@H]2CCN(C(=O)C2CCOCC2)C3)n1,-2.403%
21,Cc1ccc2[nH]c(=O)c(CNCCCN3CCOCC3)cc2c1,96.42%
22,COCCNC(=O)c1ccc2ccc(N(C)CC3CC3)n2c1,103.1%
23,CC(NC(=O)c1cccs1)C(=O)NS(=O)(=O)c1ccc(C#N)cc1 (stereo not drawn),8.47%
24,CN(CC1CC1)C(=O)CN(Cc1cccc(O)c1)C1CCC(O)CC1 (stereo not drawn),-10.37%
25,Cc1ccc(CN(C)C(=O)CN2CCCC2Cn2cccn2)o1 (stereo not drawn),15.96%
26,CN1CC[C@]2(CN(CC3CCOC3)C[C@H]2c2ccccc2)C1=O.O=C(O)C(F)(F)F (stereo partly drawn),100.2%

row,Compound,Percent Effect
1,NCC(=O)N1CCCC1c1ccc(C(=O)NCc2ccoc2)s1 (stereo not drawn),-13.99%
2,O=c1c2cnc(N3CCOCC3)nc2ccn1-c1ccccc1,4.201%
3,Fc1ccc(OCCCN2CC(n3cccn3)C2)cc1,3.105%
4,CCc1nnc2n1CCN(Cc1nc(-c3ccoc3)no1)C2,-0.9507%
5,CC(C)(C)OC(=O)Cn1cccc(S(=O)(=O)N2CCCCCC2)c1=O,-1.938%
6,COCCN1CCC(CNCc2c[nH]nc2C(C)(C)C)CC1,88.21%
7,CC(=O)Nc1nc(C2CCN(C(=O)c3ccncc3)CC2)cs1,108.8%
8,CCNC(=O)C1CCN(c2cc(-c3ccccc3)nc3ccnn23)C1 (stereo not drawn),11.77%
9,COc1cccc2cc(CNCc3ccnc(N(C)C)c3)oc12,97.53%
10,Cc1ccc(S(=O)(=O)NC(=O)C2(c3ccc(F)cc3)CCC2)c(C)c1,80.83%
11,CCNC(=O)NCC(CC)(OC)c1ccccc1 (stereo not drawn),2.354%
12,CN(c1ncc(S(N)(=O)=O)s1)C1CCC1,11.92%
13,CC(C)(N)CN1CCC(c2nnc(CN3CCCC3)n2C2CC2)CC1,-7.57%
14,CC(O)CN1CCN(C(=O)c2cnc(OC(C)C)c(Cl)c2)CC1 (stereo not drawn),-53.57%
15,CCN(Cc1ccco1)C(=O)NCc1nnc2n1CCC2,-0.2431%
16,O=C(O)CCc1nc2nccc(-c3ccc(F)cc3)n2n1,119.2%
17,COCCN1CCN(Cc2c(C)noc2C)Cc2cccnc21.O=C(O)C(F)(F)F.O=C(O)C(F)(F)F,-0.8432%
18,CC(=O)N1CCc2c(nc(N(C)C)nc2NC(C)Cc2cccs2)C1 (stereo not drawn),16.87%
19,O=C(NCc1cc[nH]n1)N(CCCO)C1CCc2ccccc21 (stereo not drawn),9.826%
20,O=S(=O)(c1ccc(Cl)s1)N1CCCn2ncnc21,95.01%
21,COc1nccnc1N1CCC2(CC1)[C@H](O)C[C@@H]2OCCN(C)C,-0.5657%
22,CC(C)Oc1ncccc1CNC(=O)C1CCCN(C(=O)C2CC2)C1 (stereo not drawn),-12.74%
23,CCc1nc(C#N)c(N2CCC(c3nc(-c4ccccc4)no3)CC2)o1,-18.26%
24,CCC(C(=O)NCc1cccnc1)N(c1cccc(C)c1)S(C)(=O)=O (stereo not drawn),-6.23%
25,O=C(Nc1cc(C(F)(F)F)c[nH]c1=O)C1CCNCC1,76.16%
26,Cc1ncsc1CNC(=O)NCC1(c2ccc3c(c2)OCO3)CC1,120.8%

row,Compound,Percent Effect
1,Cc1cc(N(C)C)cc(C2CCN(S(=O)(=O)c3cccs3)C2)n1 (stereo not drawn),93.47%
2,CS(=O)(=O)N1CCC(N2CCCC2c2ccccn2)CC1 (stereo not drawn),-15.97%
3,CCn1nc(C)c(CCn2ccnc2-c2cc3n(n2)CCNC3)c1C,7.532%
4,Cc1ccccc1CN(Cc1ccncc1)CC(C)C,-4.812%
5,CN(CCCc1cnn(C)c1)C(=O)Nc1cccc2[nH]ncc12,-6.714%
6,CCS(=O)(=O)N1CCCC2(CCCN2C(=O)c2cn(C)cn2)C1 (stereo not drawn),0.7731%
7,Cc1ccccc1C(=O)N1C[C@@H](O)[C@H](N2CCOCC2)C1,137.5%
8,Cc1nc(CN2CCCC(NCc3sccc3C)C2)no1 (stereo not drawn),84.94%
9,O=C(O)C(c1ccc2c(c1)OCO2)N1CCC(C(=O)N2CCCC2)CC1 (stereo not drawn),0.296%
10,Cc1noc(C)c1CN1CCC2(CC1)CN(c1ccccn1)CCO2.O=C(O)C(F)(F)F.O=C(O)C(F)(F)F,-6.126%
11,CCC(C)(N)c1nc(C(C)C)cc(=O)[nH]1.Cl (stereo not drawn),-2.59%
12,CN1CCC(c2cnc(NCc3nccn3C)cn2)CC1,131.5%
13,CCOc1cccnc1C(=O)N1CC=C(c2ccc(O)cc2)CC1,-4.198%
14,CCN(CC)CCNC(=O)C(C)OCC(F)(F)F (stereo not drawn),-16.45%
15,Cc1cc(N2CCN(c3ccc(=O)[nH]n3)CC2)nc(-c2ccncc2)n1,110.1%
16,O=c1[nH]nc2c(S(=O)(=O)N3CCCCCC3)cccn12,159%
17,CCn1cc(CNC2CC(=O)N(CCc3cccc(Cl)c3)C2)cn1 (stereo not drawn),-6.807%
18,Cc1cc(C(=O)N2CCC(NC(=O)c3cccnc3)CC2)c(C)o1,-8.9%
19,Cc1cccc(CN2Cc3[nH]nc(COCc4nccs4)c3C2)n1.O=C(O)C(F)(F)F,-5.307%
20,COc1ccc(OC)c(C(C)NC(=O)Nc2nnc(C)s2)c1 (stereo not drawn),-19.71%
21,Cc1cnc(N2CCC3(CC2)CCN(c2cncnc2)C3=O)nc1,-8.08%
22,Cn1c(CS(=O)(=O)Cc2cccc(Cl)c2)cc(=O)n(C)c1=O,7.085%
23,CC(=O)N1CCC(c2cc3c(ncn3C)c(-c3cnn(C)c3)n2)CC1,-10.45%
24,Cn1c(C(=O)N2CCC(C(=O)N3CCCC3)CC2)c(Cl)c2ccccc21,1.615%
25,CCc1nccn1C1CCCN(C(=O)c2ccc3nncn3c2)C1 (stereo not drawn),-7.143%
26,CO[C@H]1CCN(Cc2cccc(C)n2)[C@@H]2CN(Cc3cccnc3)C[C@H]12.O=C(O)C(F)(F)F.O=C(O)C(F)(F)F.O=C(O)C(F)(F)F.O=C(O)C(F)(F)F,-9.589%

row,Compound,Percent Effect
1,COCCN1CCN(Cc2nnc(-c3occc3C)o2)CC1,0.1537%
2,CC(=O)N1CCC2(CC1)CC(N1CCOCC1)c1ccc(C)cc12.O=C(O)C(F)(F)F (stereo not drawn),0.6002%
3,CC(N)C(=O)N1CCC(Oc2cccc(C(F)(F)F)c2)CC1 (stereo not drawn),-15.39%
4,CC[C@@H]1N(Cc2ccco2)CCC[C@]12CCC(=O)N2C.O=C(O)C(F)(F)F,98.83%
5,CCCN(C)C(=O)Nc1ccc(C(=O)NCCC(=O)OC)cc1,0.9295%
6,CN(CCc1ccncc1)c1cnn(C)c(=O)c1Br,103%
7,COC(=O)[C@@H](NC(=O)c1coc(COc2cccc(F)c2F)n1)C(C)C,-36.4%
8,NCC1Cc2cc(F)cc(-c3cnccn3)c2O1 (stereo not drawn),-7.505%
9,CCN1CCOC(CNCc2cccc(OCc3ccccn3)c2)C1 (stereo not drawn),99.3%
10,Cc1cnn(C2CN(c3nc(C)cc(N(C)C)n3)C2)c1,-14.5%
11,CN(C)C(=O)Cn1ccc2cc(NC(=O)N3CCSCC3)ccc21,-2.006%
12,Cc1ccc(O[C@@H]2C[C@H]3CN(C(=O)c4cnccn4)CCN3C2)cc1.O=C(O)C(F)(F)F,-2.389%
13,O=C(c1ccc(-c2nc[nH]n2)cc1)N1CCOC(C(F)(F)F)C1 (stereo not drawn),16.44%
14,O=C(NCc1ccco1)c1cc(N2CC[C@@H](O)C2)ccn1,15.64%
15,CN1CCCC(CCC(=O)N2CCc3onc(C(=O)N(C)C)c3C2)C1 (stereo not drawn),14.32%
16,CCOc1ncccc1-c1cc2c(cc1C(N)=O)OCO2,2.212%
17,O=C(NCCCn1cncn1)NCC(c1ccco1)N1CCCCC1 (stereo not drawn),9.107%
18,Cc1cc(C(=O)N2CCN(c3ccncc3Cl)CC2)n(C)n1,77.84%
19,Cc1ccc2nc(CN(C)Cc3ccc(C)o3)cc(=O)n2c1,4.444%
20,CCN1CCC(CNCc2c[nH]nc2C(C)(C)C)C1.Cl (stereo not drawn),95.83%
21,Cc1cccc(N2CCN(C(=O)c3c(C)nn(C)c3C)CC2)c1C,34.44%
22,CC(C)n1nc(CN2CCCC2=O)c2c1CN(C(=O)c1ccc[nH]1)C2,104.5%
23,C[C@@H]1CN(Cc2ccc(-c3ccncc3)cc2F)CC(C(N)=O)O1 (stereo partly drawn),-2.76%
24,Cc1cccc(CCC(=O)N2CCCC(c3cc(C(N)=O)[nH]n3)C2)c1 (stereo not drawn),2.373%
25,COCCN1CCN(C(=O)C2CC=CC2)Cc2cccnc21,-8.576%
